# Reference: PubChem BioAssay AID2401 (Southern Research Specialized Biocontainment Screening …, 2010)
# The whole screen tested about 2,200 compounds, of which about 530 (24%) were called active. Not all results are given here. Entries with a potency or affinity are not part of this list. Values without a mark were called inactive.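 The calls were made as follows: active = inhibition above a set limit at one or more concentrations of the dose series; inactive = inhibition under that limit at every dose.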
# Assay: S. Typhimurium nonspecific reporter signal inhibition – Salmonella Typhimurium, GFP fluorescence, counter-screen for PhoP regulon inhibitor project, dose response (AID 2401);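 also: S. typhimurium with Mg-insensitive nmpC-GFP reporter grown at 10 µM Mg2+; drop in reporter fluorescence reflects general culture growth inhibition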
# Conditions: 4 h; series mostly up to 150 µM; inhibition: at the top concentration
row,Structure (SMILES),inhibition [%]
1,COc1ccc(Cl)cc1C(=O)CSc1nc(N)cc(N)n1,-10.7
2,COc1ccccc1N1CCN(C/C(O)=C(\C#N)c2nc(-c3ccccc3)cs2)CC1,34
3,Cc1nc(-c2ccccc2)cc(=O)[nH]1,-19.9
4,Cn1c(NCc2ccccc2O)nc2ccccc21,-7.98
5,CC(CCc1ccccc1)NC(=O)c1ccccc1 (centres undefined),-8.81
6,COCC(=O)N=Nc1c(O)[nH]c2ccccc12,-11.6
7,C/C(=N\NC(=S)Nc1ccc(F)cc1)c1ccc2c(c1)OCCO2,-15.3
8,COc1cccc(C=NCCNC(=O)c2nonc2N)c1O,6.54
9,Nc1nonc1C(=O)NCCN=Cc1cc(Cc2ccccc2)cc(Br)c1O,22.3
10,Nc1nonc1-n1nnc(C(=O)N/N=C/c2ccc(Br)cc2)c1CSC1=NCCS1,5.01
11,COC(=O)Cc1c(C)nc2nc(NCc3ccc(Cl)cc3)[nH]n2c1=O,10.4
12,CC(C)CNC(=S)NC1CCCC1,-23.4
13,O=C(OCC(=O)c1ccccc1Cl)c1cnccn1,-6.43
14,Cc1ccc(C(=O)C2COC(=O)C2)cc1 (centres undefined),34.6
15,COc1ccc(S(=O)(=O)N2CCN(C(=O)c3c(C)nn(-c4ccccc4)c3Cl)CC2)cc1,-2.31
16,COc1ccccc1CC(=O)N1CCN(c2ccccn2)CC1,-17.2
17,COc1ccc(-n2c(C)cc(C(=O)Cn3nc(C(=O)O)c4ccccc4c3=O)c2C)cc1,4.51
18,O=C(CN1CCCCC1)Nc1cccc2c1OCO2,-1.21
19,COc1ccccc1NS(=O)(=O)c1cc(NC(=S)Nc2cc(C)cc(C)c2)ccc1Cl,-3.8
20,O=C(c1ccco1)N1CCN(c2ncnc3c2[nH]c2ccccc23)CC1,16.8
21,O=S(=O)(Nc1cc(Sc2cccc3cccnc23)c(O)c2ccccc12)c1ccc(F)cc1,8.76
22,CN(CC(=O)NCc1cccc(F)c1)C(=O)c1ccco1,-15.9
23,COC(=O)c1ccc(Sc2ccccc2NS(=O)(=O)c2ccc(C)cc2)nc1,-13.9
24,COCCCNc1ccnc2c(Cl)cccc12,21.8
25,CC(=O)Nc1cccc(-c2csc(Nc3cccc(C)n3)n2)c1,-14.5

row,Structure (SMILES),inhibition [%]
1,Cc1ccc(-n2c(C)cc(C3=NNC(=NC4CC4)SC3)c2C)cc1C,-9.06
2,COc1ccc(NC(=O)c2sccc2SCC#N)cc1,-16.1
3,CCOC(=O)CN1C(=O)C(C)(C)Oc2ccc(C(=O)Nc3ccccc3OC)cc21,-23.6
4,C=CCSC1=Nc2sccc2C2=NC(=O)CN12,-27.7
5,Cc1ccn2cc(CSc3ccccc3N)nc2c1,-24.9
6,COc1cccc(N=Cc2c[nH][nH]c2=O)c1,3.08
7,CO/N=C\CC(=O)Nc1ccc(F)cc1,-33.4
8,COc1ccccc1N1CCN(C(=O)CSc2nc3ccccc3o2)CC1,-12.1
9,CCC(C)NC(=O)c1ccccc1NC(=O)C(C)N(c1ccccc1)S(C)(=O)=O (centres undefined),-16.5
10,FC(F)(F)COc1nc(OCC(F)(F)F)nc(N2CCN(c3ccccc3)CC2)n1,-20.4
11,CC(=O)Nc1nc2nc(-c3ccccc3)cc(-c3ccccc3)n2n1,3.38
12,Cc1cccc(Sc2c([N+](=O)[O-])ncn2C)c1,14.8
13,S=C(NCc1cccnc1)Nc1ccc(Cl)c(Cl)c1,18.6
14,Cn1ccnc1C(O)c1ccc(OCc2ccccc2)cc1 (centres undefined),6.64
15,O=C(c1cnsn1)N1CCN(c2ccccc2)CC1,-32.8
16,O=C(Nc1ccc(F)cc1)c1ccccc1F,-15.6
17,CC(C)(C)NS(=O)(=O)c1ccc(CCC(=O)N2CCOCC2)cc1,-24.9
18,O=[N+]([O-])c1ccc(-n2nnnc2-c2ccccc2)c([N+](=O)[O-])c1,24.5
19,O=c1ccc2ccc(Oc3ccc([N+](=O)[O-])cc3[N+](=O)[O-])cc2o1,-5.81
20,O=C(Nc1ccccc1)Oc1ccc[nH]c1=O,17.1
21,Cc1ccc(N)cc1-n1c(C)ccc1C,7.88
22,O=C(CC(NS(=O)(=O)c1ccc(Cl)cc1)c1ccco1)N1CCc2ccccc21 (centres undefined),-10.5
23,CC1CCN(C(=O)c2ccc3c(c2NCCO)C(=O)c2ccccc2C3=O)CC1,6.14
24,CC(=O)Cn1cnc2sc(-c3ccccc3)cc2c1=O,-20.4
25,COCCn1cc(C(=O)N2CCC(C)CC2)c2c3ccccc3n(C)c2c1=O,-24.8

row,Structure (SMILES),inhibition [%]
1,Oc1ccccc1-c1nc(/C=C/c2ccccc2)nn1-c1ccccc1,-15.6
2,Cc1ccc(Cn2cnc3ccccc32)cc1,-24.4
3,O=C(NCCCc1ccccc1)Nc1cccc(Cl)c1,-6.65
4,COc1cc(NC(=O)Nc2cccc(Cl)c2)c(OC)cc1NC(=O)CN1CCCCC1,1.04
5,CCCOc1ccc(C(=O)C(CCC(CNCC)C(=O)c2ccc(OCCC)cc2)CNCC)cc1 (centres undefined),11.4
6,O=C1c2ccccc2C(=O)N1CCc1csc(-c2cccc(Cl)c2)n1,-25.4
7,CCOC(=O)c1ccc2c(c1)C(=O)N(C1CCCCC1)C2=O,-9.18
8,CC(=O)c1ccc(NC(=S)NC(NC(=O)c2ccco2)C(Cl)(Cl)Cl)cc1 (centres undefined),26
9,O=[N+]([O-])c1cccc(CN(CCO)Cc2ccccc2)c1,-14.6
10,Nc1nc(CSc2nc3ccccc3[nH]2)nc(N2CCOCC2)n1,-10.8
11,COC(=O)c1ccc(C(=O)OC)c(NC(=O)COc2ccccc2OC)c1,-16.4
12,CCN(CC)c1ccc(S(=O)(=O)Nc2cc(Cl)ccc2Cl)cc1NC(=S)NC(=O)C1CCCC1,-23.8
13,O=C1/C(=C/c2ccccc2)NC(=S)N1C(c1ccccc1)c1ccccc1,-5.32
14,CCN(CC)S(=O)(=O)c1cccc(NC(=O)Nc2cccc(C(F)(F)F)c2)c1,-36.2
15,Fc1cc(Br)ccc1NC(=S)Nc1ccccc1,-47.3
16,Nc1ccc2c(c1)C(=O)N(CC1CCCO1)C2=O (centres undefined),4.4
17,Cc1cccc(C(=O)O/N=C2\CCSc3ccc(C)cc32)c1,-18.9
18,CCOC(=O)c1cnc2ccc(OC)cc2c1Nc1ccc2c(c1)OCCO2,-24.2
19,COc1ccccc1-n1c(SCc2cc(=O)oc3cc(O)ccc23)nc2ccccc2c1=O,1.45
20,Cn1c(COc2ccccc2)nnc1SCc1nc2ccccc2[nH]1,-16.3
21,COc1cccc(/C=N/n2c(C)nc3ccccc3c2=O)c1O,-21.2
22,Cc1cccc(C)c1OCC(=O)Nn1c(COc2ccccc2)nc2ccccc2c1=O,-32.7
23,Nc1nc2ccccc2n1/N=C/c1ccc(-c2ccccc2)o1,-7.01
24,O=C(Nc1ccc2snnc2c1)Nc1cccc2ccccc12,9.59
